# Measurements as given in publication PMC11006913.
# Target: NKX2-5 (Homo sapiens, UniProt P52952 125-210, R139K)
# Test: PBM; 200 nM protein, PBS
# Conditions: dsDNA, one strand shown
# Sequence of NKX2-5 (Homo sapiens, UniProt P52952 125-210, R139K) (P52952 125-210 R139K): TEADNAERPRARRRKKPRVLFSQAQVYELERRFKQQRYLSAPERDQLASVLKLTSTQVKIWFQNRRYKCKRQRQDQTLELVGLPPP
row,Sequence,binding signal
1,GCTGCGAC,"8.9 upbm affinity estimate (log intensity, higher = more binding, comparable within an allelic series)"
2,CTGCCGCC,"8.73 upbm affinity estimate (log intensity, higher = more binding, comparable within an allelic series)"
3,CACTAAAG,"10.9 upbm affinity estimate (log intensity, higher = more binding, comparable within an allelic series)"
4,GCAGACCA,"9.14 upbm affinity estimate (log intensity, higher = more binding, comparable within an allelic series)"
5,CCCTTAAC,"10.9 upbm affinity estimate (log intensity, higher = more binding, comparable within an allelic series)"
6,ATAAGCGG,"10.3 upbm affinity estimate (log intensity, higher = more binding, comparable within an allelic series)"
7,CACAAGAG,"11.1 upbm affinity estimate (log intensity, higher = more binding, comparable within an allelic series)"
8,CCCTAAGA,"10.8 upbm affinity estimate (log intensity, higher = more binding, comparable within an allelic series)"
9,ACCATGGT,"9.14 upbm affinity estimate (log intensity, higher = more binding, comparable within an allelic series)"
10,CCCTGGGC,"8.86 upbm affinity estimate (log intensity, higher = more binding, comparable within an allelic series)"
11,AGCACTAG,"10.6 upbm affinity estimate (log intensity, higher = more binding, comparable within an allelic series)"
12,AACGCGGA,"8.76 upbm affinity estimate (log intensity, higher = more binding, comparable within an allelic series)"
13,GCCGACCC,"8.84 upbm affinity estimate (log intensity, higher = more binding, comparable within an allelic series)"
14,ATAAGTGA,"12.2 upbm affinity estimate (log intensity, higher = more binding, comparable within an allelic series)"
15,GCCGGCAA,"9.18 upbm affinity estimate (log intensity, higher = more binding, comparable within an allelic series)"
16,CGGCCAGC,"8.6 upbm affinity estimate (log intensity, higher = more binding, comparable within an allelic series)"
17,CACAGCCC,"9.06 upbm affinity estimate (log intensity, higher = more binding, comparable within an allelic series)"
18,AGTGCCTA,"11.2 upbm affinity estimate (log intensity, higher = more binding, comparable within an allelic series)"
19,TGCGCGCA,"9.19 upbm affinity estimate (log intensity, higher = more binding, comparable within an allelic series)"
20,ACTAGTAC,"10.7 upbm affinity estimate (log intensity, higher = more binding, comparable within an allelic series)"

row,Sequence,binding signal
1,ACTCTACT,"10.7 upbm affinity estimate (log intensity, higher = more binding, comparable within an allelic series)"
2,CCGGGCCA,"9.01 upbm affinity estimate (log intensity, higher = more binding, comparable within an allelic series)"
3,CGCCAGGA,"8.64 upbm affinity estimate (log intensity, higher = more binding, comparable within an allelic series)"
4,CCGCAGTC,"8.8 upbm affinity estimate (log intensity, higher = more binding, comparable within an allelic series)"
5,CACAGCCG,"8.68 upbm affinity estimate (log intensity, higher = more binding, comparable within an allelic series)"
6,TCACTCGA,"10.9 upbm affinity estimate (log intensity, higher = more binding, comparable within an allelic series)"
7,ACCGCGGC,"8.83 upbm affinity estimate (log intensity, higher = more binding, comparable within an allelic series)"
8,AGTACTCG,"11.5 upbm affinity estimate (log intensity, higher = more binding, comparable within an allelic series)"
9,CGGACCCC,"9.12 upbm affinity estimate (log intensity, higher = more binding, comparable within an allelic series)"
10,ACCACTCT,"11.3 upbm affinity estimate (log intensity, higher = more binding, comparable within an allelic series)"
11,CGCGAGCC,"8.97 upbm affinity estimate (log intensity, higher = more binding, comparable within an allelic series)"
12,GCAAAGTA,"10.7 upbm affinity estimate (log intensity, higher = more binding, comparable within an allelic series)"
13,ACCAGGGC,"8.76 upbm affinity estimate (log intensity, higher = more binding, comparable within an allelic series)"
14,CCCGTAGC,"8.54 upbm affinity estimate (log intensity, higher = more binding, comparable within an allelic series)"
15,AAGTGAGT,"11.4 upbm affinity estimate (log intensity, higher = more binding, comparable within an allelic series)"
16,CCGTCCCG,"8.71 upbm affinity estimate (log intensity, higher = more binding, comparable within an allelic series)"
17,GGCAAGCC,"8.94 upbm affinity estimate (log intensity, higher = more binding, comparable within an allelic series)"
18,CCGAGCCA,"9.01 upbm affinity estimate (log intensity, higher = more binding, comparable within an allelic series)"
19,TCTGCAGA,"9.09 upbm affinity estimate (log intensity, higher = more binding, comparable within an allelic series)"
20,ACCGCGGG,"8.49 upbm affinity estimate (log intensity, higher = more binding, comparable within an allelic series)"

# Target: NKX2-5 (Homo sapiens, UniProt P52952 125-210)
# Sequence (P52952 125-210): as the sequence (P52952 125-210 R139K) above, with K15R counted along it
# Test: PBM; 200 nM protein, PBS
# Conditions: dsDNA, one strand shown
row,Sequence,binding signal
1,GCTGCGAC,"8.94 upbm affinity estimate (log intensity, higher = more binding, comparable within an allelic series)"
2,CTGCCGCC,"8.63 upbm affinity estimate (log intensity, higher = more binding, comparable within an allelic series)"
3,CACTAAAG,"10.8 upbm affinity estimate (log intensity, higher = more binding, comparable within an allelic series)"
4,GCAGACCA,"9.12 upbm affinity estimate (log intensity, higher = more binding, comparable within an allelic series)"
5,CCCTTAAC,"10.8 upbm affinity estimate (log intensity, higher = more binding, comparable within an allelic series)"
6,ATAAGCGG,"10.3 upbm affinity estimate (log intensity, higher = more binding, comparable within an allelic series)"
7,CACAAGAG,"11 upbm affinity estimate (log intensity, higher = more binding, comparable within an allelic series)"
8,CCCTAAGA,"10.8 upbm affinity estimate (log intensity, higher = more binding, comparable within an allelic series)"
9,ACCATGGT,"9.06 upbm affinity estimate (log intensity, higher = more binding, comparable within an allelic series)"
10,CCCTGGGC,"8.96 upbm affinity estimate (log intensity, higher = more binding, comparable within an allelic series)"
11,AGCACTAG,"10.6 upbm affinity estimate (log intensity, higher = more binding, comparable within an allelic series)"
12,AACGCGGA,"8.8 upbm affinity estimate (log intensity, higher = more binding, comparable within an allelic series)"
13,GCCGACCC,"8.81 upbm affinity estimate (log intensity, higher = more binding, comparable within an allelic series)"
14,ATAAGTGA,"12 upbm affinity estimate (log intensity, higher = more binding, comparable within an allelic series)"
15,GCCGGCAA,"8.86 upbm affinity estimate (log intensity, higher = more binding, comparable within an allelic series)"
16,CGGCCAGC,"8.71 upbm affinity estimate (log intensity, higher = more binding, comparable within an allelic series)"
17,CACAGCCC,"9.02 upbm affinity estimate (log intensity, higher = more binding, comparable within an allelic series)"
18,AGTGCCTA,"11.1 upbm affinity estimate (log intensity, higher = more binding, comparable within an allelic series)"
19,TGCGCGCA,"9.1 upbm affinity estimate (log intensity, higher = more binding, comparable within an allelic series)"
20,ACTAGTAC,"10.7 upbm affinity estimate (log intensity, higher = more binding, comparable within an allelic series)"

row,Sequence,binding signal
1,ACTCTACT,"10.8 upbm affinity estimate (log intensity, higher = more binding, comparable within an allelic series)"
2,CCGGGCCA,"8.94 upbm affinity estimate (log intensity, higher = more binding, comparable within an allelic series)"
3,CGCCAGGA,"8.64 upbm affinity estimate (log intensity, higher = more binding, comparable within an allelic series)"
4,CCGCAGTC,"8.72 upbm affinity estimate (log intensity, higher = more binding, comparable within an allelic series)"
5,CACAGCCG,"8.68 upbm affinity estimate (log intensity, higher = more binding, comparable within an allelic series)"
6,TCACTCGA,"10.9 upbm affinity estimate (log intensity, higher = more binding, comparable within an allelic series)"
7,ACCGCGGC,"8.84 upbm affinity estimate (log intensity, higher = more binding, comparable within an allelic series)"
8,AGTACTCG,"11.3 upbm affinity estimate (log intensity, higher = more binding, comparable within an allelic series)"
9,CGGACCCC,"9.03 upbm affinity estimate (log intensity, higher = more binding, comparable within an allelic series)"
10,ACCACTCT,"11.2 upbm affinity estimate (log intensity, higher = more binding, comparable within an allelic series)"
11,CGCGAGCC,"8.93 upbm affinity estimate (log intensity, higher = more binding, comparable within an allelic series)"
12,GCAAAGTA,"10.8 upbm affinity estimate (log intensity, higher = more binding, comparable within an allelic series)"
13,ACCAGGGC,"8.77 upbm affinity estimate (log intensity, higher = more binding, comparable within an allelic series)"
14,CCCGTAGC,"8.55 upbm affinity estimate (log intensity, higher = more binding, comparable within an allelic series)"
15,AAGTGAGT,"11.4 upbm affinity estimate (log intensity, higher = more binding, comparable within an allelic series)"
16,CCGTCCCG,"8.66 upbm affinity estimate (log intensity, higher = more binding, comparable within an allelic series)"
17,GGCAAGCC,"8.92 upbm affinity estimate (log intensity, higher = more binding, comparable within an allelic series)"
18,CCGAGCCA,"9.05 upbm affinity estimate (log intensity, higher = more binding, comparable within an allelic series)"
19,TCTGCAGA,"9.04 upbm affinity estimate (log intensity, higher = more binding, comparable within an allelic series)"
20,ACCGCGGG,"8.44 upbm affinity estimate (log intensity, higher = more binding, comparable within an allelic series)"
